Reference: the supplement of paper PMC11732987, “Enantioselective OTUD7B fragment discovery through chemoproteomics screening and high-throughput optimisation” (Communications Chemistry, 2025)
A number with no mark means an inactive call.

Experiments:
Assay in all cases: log2 ratio of Biotin-Ahx-Ub-VS probe labelling (fragment/DMSO); higher = less target engagement (more negative = stronger competition), active = hit call of the paper (q ≤ 0.05, log2 ratio ≤ -1)
Details in all cases: compound concentration: 200 uM; treatment time: 3 h
OTUD6B = biological target: T1, OTUD6B (UniProt Q8N6M0)
T1 sequence (whole entry): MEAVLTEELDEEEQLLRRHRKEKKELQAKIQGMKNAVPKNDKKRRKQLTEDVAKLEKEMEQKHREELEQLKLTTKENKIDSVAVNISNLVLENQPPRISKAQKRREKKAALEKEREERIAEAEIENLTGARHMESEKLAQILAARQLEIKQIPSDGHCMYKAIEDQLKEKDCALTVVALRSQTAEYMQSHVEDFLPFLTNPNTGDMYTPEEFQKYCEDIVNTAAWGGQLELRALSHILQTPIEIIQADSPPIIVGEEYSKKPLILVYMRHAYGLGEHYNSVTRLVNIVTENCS
In short: (§1)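 Triplicate samples of HEK293T lysate, 495 µg each, received fragment at 200 µM or vehicle for 3 h, followed by Biotin-Ahx-Ub-VS (0.5 µM final) for 1 h. After NeutrAvidin enrichment of labelled DUBs and LysC/trypsin digestion, peptides were run by diaPASEF LC-MS/MS. The values are average log2 fragment/vehicle ratios from global-median-normalised Spectronaut label-free quantities, tested by unpaired t-test on proteins having ≥2 unique peptides.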

OTUD7B = biological target: T2, OTUD7B (UniProt Q6GQQ9)
T2 sequence (whole entry): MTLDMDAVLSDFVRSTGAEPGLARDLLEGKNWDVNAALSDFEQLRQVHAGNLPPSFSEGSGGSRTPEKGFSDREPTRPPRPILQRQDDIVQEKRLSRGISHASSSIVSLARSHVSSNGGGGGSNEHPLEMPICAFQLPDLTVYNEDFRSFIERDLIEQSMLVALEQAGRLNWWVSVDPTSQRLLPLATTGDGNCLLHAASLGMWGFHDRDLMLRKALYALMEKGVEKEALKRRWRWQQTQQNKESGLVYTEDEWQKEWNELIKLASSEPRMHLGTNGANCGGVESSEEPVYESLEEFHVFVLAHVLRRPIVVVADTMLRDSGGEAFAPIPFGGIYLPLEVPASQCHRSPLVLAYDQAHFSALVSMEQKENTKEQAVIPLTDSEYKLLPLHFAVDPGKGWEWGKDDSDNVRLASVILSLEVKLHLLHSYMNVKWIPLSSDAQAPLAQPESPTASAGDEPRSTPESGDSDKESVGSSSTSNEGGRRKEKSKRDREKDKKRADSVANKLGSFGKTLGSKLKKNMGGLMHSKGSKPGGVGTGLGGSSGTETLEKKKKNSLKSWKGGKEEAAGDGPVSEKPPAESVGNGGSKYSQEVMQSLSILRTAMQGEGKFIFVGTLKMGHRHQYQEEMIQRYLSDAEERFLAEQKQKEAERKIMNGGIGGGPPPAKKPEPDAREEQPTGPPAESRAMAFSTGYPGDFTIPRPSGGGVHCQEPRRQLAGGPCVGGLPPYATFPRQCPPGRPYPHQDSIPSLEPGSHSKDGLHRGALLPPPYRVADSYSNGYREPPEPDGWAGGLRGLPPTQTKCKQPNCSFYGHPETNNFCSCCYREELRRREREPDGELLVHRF
In short: as §1

PRPF8 = PRPF8 (UniProt Q6P2Q9)
In short: as §1

PSMD7 = biological target: T3, PSMD7 (UniProt P51665)
T3 sequence (whole entry): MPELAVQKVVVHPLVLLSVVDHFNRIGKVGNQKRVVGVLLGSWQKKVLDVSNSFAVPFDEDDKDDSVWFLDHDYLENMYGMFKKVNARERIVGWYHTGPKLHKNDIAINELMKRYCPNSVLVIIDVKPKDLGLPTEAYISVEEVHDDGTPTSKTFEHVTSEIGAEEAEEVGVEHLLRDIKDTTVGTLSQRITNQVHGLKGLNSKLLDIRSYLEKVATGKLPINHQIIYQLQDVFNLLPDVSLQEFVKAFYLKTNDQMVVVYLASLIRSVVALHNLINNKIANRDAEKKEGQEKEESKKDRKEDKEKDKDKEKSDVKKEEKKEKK
In short: as §1

UCHL1 = UCHL1 (UniProt P09936)
Sequence of UCHL1 (P09936 whole entry, looked up): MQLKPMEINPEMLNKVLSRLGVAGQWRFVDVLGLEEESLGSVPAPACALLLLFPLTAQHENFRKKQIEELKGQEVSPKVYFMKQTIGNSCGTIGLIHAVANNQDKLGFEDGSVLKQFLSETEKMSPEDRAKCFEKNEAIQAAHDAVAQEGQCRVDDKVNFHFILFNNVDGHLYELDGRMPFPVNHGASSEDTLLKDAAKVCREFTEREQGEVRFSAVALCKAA
In short: as §1

UCHL3 = biological target: T4, UCHL3 (UniProt P15374)
T4 sequence (whole entry): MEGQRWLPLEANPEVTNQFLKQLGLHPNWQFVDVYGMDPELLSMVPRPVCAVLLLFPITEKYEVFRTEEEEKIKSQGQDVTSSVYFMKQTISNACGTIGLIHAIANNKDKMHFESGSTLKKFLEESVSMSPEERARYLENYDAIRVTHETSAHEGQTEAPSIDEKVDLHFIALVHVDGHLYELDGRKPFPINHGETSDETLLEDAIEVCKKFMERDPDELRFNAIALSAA
In short: as §1

UCHL5 = biological target: T5, UCHL5 (UniProt Q9Y5K5)
T5 sequence (whole entry): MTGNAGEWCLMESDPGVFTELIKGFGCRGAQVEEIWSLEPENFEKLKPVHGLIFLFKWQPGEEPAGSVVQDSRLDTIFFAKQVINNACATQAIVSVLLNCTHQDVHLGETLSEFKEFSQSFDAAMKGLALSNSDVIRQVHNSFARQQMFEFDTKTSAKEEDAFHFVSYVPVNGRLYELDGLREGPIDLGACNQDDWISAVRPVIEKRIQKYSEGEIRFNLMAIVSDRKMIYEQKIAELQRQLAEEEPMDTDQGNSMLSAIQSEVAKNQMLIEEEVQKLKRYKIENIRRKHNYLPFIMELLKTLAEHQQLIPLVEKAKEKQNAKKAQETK
In short: as §1

USP10 = USP10 (UniProt Q14694)
Sequence of USP10 (Q14694 whole entry): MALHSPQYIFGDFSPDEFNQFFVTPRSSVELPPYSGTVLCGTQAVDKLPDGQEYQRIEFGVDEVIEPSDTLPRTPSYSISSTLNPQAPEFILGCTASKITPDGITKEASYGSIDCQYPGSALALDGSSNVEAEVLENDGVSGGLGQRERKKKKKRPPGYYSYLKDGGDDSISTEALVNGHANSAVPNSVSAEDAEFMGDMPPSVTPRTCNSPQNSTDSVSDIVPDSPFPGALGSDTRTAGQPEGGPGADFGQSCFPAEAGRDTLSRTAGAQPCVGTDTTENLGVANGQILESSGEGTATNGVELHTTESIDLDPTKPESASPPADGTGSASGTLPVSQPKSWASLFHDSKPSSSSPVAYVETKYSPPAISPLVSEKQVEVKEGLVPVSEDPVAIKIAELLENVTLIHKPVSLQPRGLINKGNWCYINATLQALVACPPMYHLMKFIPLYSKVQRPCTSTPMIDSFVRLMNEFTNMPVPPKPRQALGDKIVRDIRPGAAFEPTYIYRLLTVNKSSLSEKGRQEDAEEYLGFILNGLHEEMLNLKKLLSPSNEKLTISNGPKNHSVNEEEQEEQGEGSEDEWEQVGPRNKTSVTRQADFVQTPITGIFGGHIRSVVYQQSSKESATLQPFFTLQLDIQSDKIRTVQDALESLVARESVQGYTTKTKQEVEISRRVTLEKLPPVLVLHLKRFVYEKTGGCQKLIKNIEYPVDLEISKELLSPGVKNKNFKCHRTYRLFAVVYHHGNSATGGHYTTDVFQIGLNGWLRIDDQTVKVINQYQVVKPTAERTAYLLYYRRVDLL
In short: as §1

USP15 = biological target: T6, USP15 (UniProt Q9Y4E8)
T6 sequence (whole entry): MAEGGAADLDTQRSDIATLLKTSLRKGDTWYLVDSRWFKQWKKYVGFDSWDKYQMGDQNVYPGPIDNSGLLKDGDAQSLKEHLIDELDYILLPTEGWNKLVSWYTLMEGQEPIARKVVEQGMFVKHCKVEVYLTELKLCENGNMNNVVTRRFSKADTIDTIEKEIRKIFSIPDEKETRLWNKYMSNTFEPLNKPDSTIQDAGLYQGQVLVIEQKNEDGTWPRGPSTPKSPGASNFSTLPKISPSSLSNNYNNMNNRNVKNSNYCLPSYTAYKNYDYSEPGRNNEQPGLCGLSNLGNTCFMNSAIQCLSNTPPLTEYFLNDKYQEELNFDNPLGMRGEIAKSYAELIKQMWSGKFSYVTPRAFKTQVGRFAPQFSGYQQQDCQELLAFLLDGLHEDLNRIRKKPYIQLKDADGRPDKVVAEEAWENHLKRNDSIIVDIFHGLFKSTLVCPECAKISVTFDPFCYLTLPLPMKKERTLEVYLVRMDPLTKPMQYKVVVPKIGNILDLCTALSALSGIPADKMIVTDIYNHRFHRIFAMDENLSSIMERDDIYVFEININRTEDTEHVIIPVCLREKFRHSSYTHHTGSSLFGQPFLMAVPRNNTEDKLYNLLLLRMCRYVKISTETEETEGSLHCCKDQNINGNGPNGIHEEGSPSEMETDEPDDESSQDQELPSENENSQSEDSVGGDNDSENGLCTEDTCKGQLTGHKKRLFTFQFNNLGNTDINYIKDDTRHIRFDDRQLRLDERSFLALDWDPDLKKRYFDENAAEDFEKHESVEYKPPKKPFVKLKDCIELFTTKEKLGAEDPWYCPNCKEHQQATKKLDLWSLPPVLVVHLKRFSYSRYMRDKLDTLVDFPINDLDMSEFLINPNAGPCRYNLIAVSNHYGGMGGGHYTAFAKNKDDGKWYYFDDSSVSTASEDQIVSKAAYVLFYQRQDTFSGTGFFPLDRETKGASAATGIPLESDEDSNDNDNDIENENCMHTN
In short: as §1

USP16 = USP16 (UniProt Q9Y5T5)
Sequence of USP16 (Q9Y5T5 whole entry, looked up): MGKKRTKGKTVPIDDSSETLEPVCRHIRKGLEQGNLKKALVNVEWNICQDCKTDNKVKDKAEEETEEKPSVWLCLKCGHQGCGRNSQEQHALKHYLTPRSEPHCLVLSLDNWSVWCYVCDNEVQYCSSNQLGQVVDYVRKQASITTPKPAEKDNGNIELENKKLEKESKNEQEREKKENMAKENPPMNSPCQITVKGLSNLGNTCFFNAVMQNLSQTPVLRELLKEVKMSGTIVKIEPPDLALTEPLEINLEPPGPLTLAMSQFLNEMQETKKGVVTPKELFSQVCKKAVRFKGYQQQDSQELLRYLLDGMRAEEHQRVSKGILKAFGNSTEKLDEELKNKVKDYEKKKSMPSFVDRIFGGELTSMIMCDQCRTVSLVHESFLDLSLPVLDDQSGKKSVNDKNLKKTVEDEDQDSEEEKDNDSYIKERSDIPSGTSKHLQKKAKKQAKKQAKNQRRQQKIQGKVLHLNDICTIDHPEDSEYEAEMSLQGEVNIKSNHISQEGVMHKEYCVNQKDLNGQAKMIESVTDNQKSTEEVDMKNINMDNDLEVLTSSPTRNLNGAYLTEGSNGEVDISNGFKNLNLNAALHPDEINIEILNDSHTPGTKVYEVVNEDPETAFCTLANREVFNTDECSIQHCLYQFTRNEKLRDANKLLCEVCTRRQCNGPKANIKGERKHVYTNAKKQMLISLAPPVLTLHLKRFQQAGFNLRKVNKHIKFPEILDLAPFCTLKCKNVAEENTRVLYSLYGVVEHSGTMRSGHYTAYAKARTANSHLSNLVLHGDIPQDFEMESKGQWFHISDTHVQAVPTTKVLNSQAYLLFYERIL
In short: as §1

Row | Compound | log2 ratio of Biotin-Ahx-Ub-VS probe labelling (OTUD6B) | log2 ratio of Biotin-Ahx-Ub-VS probe labelling (OTUD7B) | log2 ratio of Biotin-Ahx-Ub-VS probe labelling (PRPF8) | log2 ratio of Biotin-Ahx-Ub-VS probe labelling (PSMD7) | log2 ratio of Biotin-Ahx-Ub-VS probe labelling (UCHL1) | log2 ratio of Biotin-Ahx-Ub-VS probe labelling (UCHL3) | log2 ratio of Biotin-Ahx-Ub-VS probe labelling (UCHL5) | log2 ratio of Biotin-Ahx-Ub-VS probe labelling (USP10) | log2 ratio of Biotin-Ahx-Ub-VS probe labelling (USP15) | log2 ratio of Biotin-Ahx-Ub-VS probe labelling (USP16)
1 | CCC1c2ccsc2CCN1C(=O)CCl (stereo not given) | -0.158 | -0.505 | 0.237 | -0.0765 | -1.35 (active) | -0.00293 | -0.25 | -0.134 | -0.298 | -0.5
2 | Cc1ccc(C)c(NC(=O)CCl)c1 | -0.56 | -0.844 | -0.000105 | -0.209 | -1.17 (active) | -0.416 | -0.568 | -0.39 | -0.203 | -0.0434
3 | O=C(CCl)Nc1cc(Cl)ccc1C(=O)O | 0.133 | -0.0733 | -0.2 | -0.0699 | -1.38 (active) | 0.231 | -0.0926 | -0.101 | -0.15 | -0.669
4 | Cc1cccc(NC(=O)CCl)c1C | -0.273 | -0.61 | 0.0787 | -0.631 | -0.766 | -1.39 (active) | -0.0693 | -0.292 | -0.43 | -0.691
5 | Cl.O=C(CCl)N1CCc2ncncc2C1 | -0.0834 | -0.487 | 0.0782 | -0.0569 | -0.583 | 0.176 | -0.176 | -0.322 | -0.514 | -0.106
6 | CCN1C(=O)C2CN(C(=O)CCl)CCN2C1=O (stereo not given) | -0.0446 | -0.649 | 0.0726 | 0.0575 | -1.56 (active) | 0.629 | -0.0935 | -0.0852 | -0.265 | -0.656
7 | CC(O)CC1CCN(C(=O)CCl)CC1 (stereo not given) | -0.0339 | -0.302 | 0.0532 | -0.0764 | -1.53 (active) | 0.294 | -0.019 | -0.0376 | -0.0583 | -0.771
